PubChem BioAssay AID1981 (Southern Research Specialized Biocontainment Screening …, 2009)
The whole screen tested about 2,200 compounds, of which about 480 (22%) were called active. How the calls were made is not given here. Not all results are given here. Measured potencies and affinities stand elsewhere.

Experiment: S. Typhimurium GFP fluorescence dose response in modified counterscreen for PhoP regulon inhibitor project (AID 1981)
Settings: 4 h; series mostly up to 150 µM
With C=CCOc1ccc(/C=N/NC(=O)CN(c2cc(Cl)ccc2OC)S(=O)(=O)c2ccc(C)c([N+](=O)[O-])c2)cc1 the outcome was “inactive”. For CN(CC(=O)Nc1ccc(C#N)cc1)Cc1ccc(Cl)cc1, the outcome was “inactive”. In the case of O=C(CSc1ccc(Cl)cc1)Nc1ccccc1N1CCN(C(=O)c2ccc(Cl)cc2)CC1, the outcome is reported as “inactive”. With Cc1nc(C(=O)Nc2ccc(Cl)cc2)nn1-c1ccc([N+](=O)[O-])cc1 the outcome was “inactive”. With OC1(c2ccc3ccccc3c2)CCN(Cc2ccccc2)C1 (stereo not given) the outcome was “inactive”. For NNC(=O)c1cc2ccccc2cc1O, the outcome was “inactive”. With NC(=NCCc1c[nH]c2ccccc12)NC(=O)c1ccc(F)cc1 the outcome was “inactive”. For C=CCSc1ncnc2sc(C)c(C)c12, the outcome was “inactive”. With Cc1cc2cc(CCNC(=O)c3cccs3)c(=O)[nH]c2cc1C the outcome was “inactive”. With CCOC(=O)c1cnc2ccc(OC)cc2c1Nc1ccc2c(c1)OCCO2 the outcome was “inactive”. In the case of COc1cccc(Cn2cnc3c(NS(=O)(=O)c4cccc(Cl)c4Cl)c(C)c(C)cc32)c1, the outcome is reported as “inactive”. For Cc1cc(Oc2ccc(-c3nnc(-c4ccccc4)o3)cc2[N+](=O)[O-])ccc1Cl, the outcome was “inactive”. With O=c1[nH]c(CSc2nnc(NCCCN3CCOCC3)s2)nc2cc(Cl)ccc12 the outcome was “inactive”. For O=C(Nc1ccc(O)cc1)c1cc2n(n1)C(C(F)(F)F)CC(c1ccco1)N2 (stereo not given), the outcome was “inactive”. For CCOc1cc(C2Nc3cccc4cccc(c34)N2)ccc1O, the outcome was “inactive”. With OC(COc1ccc2c(c1)CCC2)Cn1cnc2ccccc21 (stereo not given) the outcome was “inactive”. For O=C1CC(SCc2nc3ccccc3[nH]2)C(=O)N1c1ccc(Cl)cc1 (stereo not given), the outcome was “inactive”. In the case of Cc1c(Cl)cccc1NC(=O)CSc1ncnc2c1cnn2CCc1ccccc1, the outcome is reported as “inactive”. In the case of Cc1ccc(S(=O)(=O)N2CCC(C(N)=O)CC2)c(C)c1C, the outcome is reported as “inactive”. With O=C1C2=C(NC(=S)NC2c2ccc(Cl)cc2)NC(c2ccc(Cl)cc2)N1c1ccc(Cl)cc1 (stereo not given) the outcome was “inactive”. For Cc1nc(-c2ccccc2)cc(=O)[nH]1, the outcome was “inactive”. With CC(=O)C1=C(C)Nc2ncnn2C1c1ccccc1OCc1ccccc1 (stereo not given) the outcome was “inactive”. In the case of O=C(Nc1ccc2c(c1)OCO2)c1cnn2cccnc12, the outcome is reported as “inactive”. For OCCN(Cc1ccccc1)Cc1ccc(Cl)cc1, the outcome was “inactive”. With CC(O)CNCCNCc1c(OCc2ccccc2)ccc2ccccc12 (stereo not given) the outcome was “inactive”. In the case of N#CC1=C(N)Oc2c(O)cc3ccccc3c2C1c1ccsc1 (stereo not given), the outcome is reported as “inactive”. With COc1ccc(Nc2ccc3c(c2)=NC2(CCCCC2)[N+]=3[O-])cc1 the outcome was “inactive”. In the case of COc1ccc(Nc2sc(C(=O)Nc3cccc(Cl)c3)c(N)c2C(=O)Nc2ccccc2OC)cc1, the outcome is reported as “inactive”. With COc1ccc(OCCSc2nnc(-c3ccc(OC)cc3)n2N)cc1 the outcome was “inactive”. In the case of O=C(CC(NS(=O)(=O)c1ccc(Cl)cc1)c1ccco1)N1CCc2ccccc21 (stereo not given), the outcome is reported as “inactive”. For Cc1cc(-c2nnc(-c3ccccc3)c(-c3ccccc3)n2)c(C)o1, the outcome was “inactive”. In the case of CO/N=C\CC(=O)Nc1ccc(F)cc1, the outcome is reported as “inactive”. With Cc1ccc(NC(=S)NCc2cccnc2)cc1 the outcome was “inactive”. With Oc1ccc(/C=N/NC(=S)Nc2cccnc2)c(O)c1 the outcome was “inactive”. For COc1cccc(NC(=O)NCCCN2CCN(c3ccc(F)cc3)CC2)c1, the outcome was “inactive”. With Cc1ccc(-n2c(C)cc(-c3csc(N)n3)c2C)cc1 the outcome was “inactive”. In the case of CCOc1ccc(C(=O)NC(=S)Nc2ccc(N3CCCCC3)cc2)cc1[N+](=O)[O-], the outcome is reported as “inactive”. For CCOc1ccc(CSC(=N)N)cc1[N+](=O)[O-], the outcome was “inactive”. With CCOc1ccc(C(=O)Nc2ccccc2CC)cc1[N+](=O)[O-] the outcome was “inactive”. With CC(C)NC(=O)/C(=N\O)c1ccccc1 the outcome was “inactive”. With Cc1ccc(Oc2nnc(-c3ccccc3)c3ccccc23)cc1 the outcome was “inactive”. With CCn1c(SCC(=O)N2CCCCC2)nc(O)cc1=O the outcome was “inactive”. For Cc1ccc(Nc2cc(=O)[nH]c(=O)[nH]2)c(C)c1, the outcome was “inactive”. With CCn1c2ccccc2c2cc(C3N=C(N)Nc4nc5ccccc5n43)ccc21 (stereo not given) the outcome was “inactive”. With CCn1cc(C(=O)O)c(=O)c2cc(OC)ccc21 the outcome was “inactive”. With COc1ccc(Oc2coc3cc(OC(=O)c4cccs4)ccc3c2=O)cc1 the outcome was “inactive”. With CCOC(=O)c1ccc(NC(=O)Nc2cc(C)on2)cc1 the outcome was “inactive”. With COC(=O)C1C(=O)C=C(N2CCOCC2)CC1(C)C (stereo not given) the outcome was “inactive”. For O=C(CNC(=O)OCc1ccccc1)NCC(=O)N1CCCC1C(=O)OCc1ccccc1 (stereo not given), the outcome was “inactive”. For COc1ccc(C2=C(Nc3ccc(C)cc3)c3ccccc3C2=O)cc1, the outcome was “inactive”. With O=c1c(Cl)c(Cl)cnn1Cc1ccccc1Cl the outcome was “inactive”. For N=c1sccn1CC(=O)Nc1ccccc1Oc1ccccc1, the outcome was “inactive”. For CC(=O)N1CCC(N(CCN2CCOCC2)C(=S)Nc2cccc(C)c2C)CC1, the outcome was “inactive”. In the case of CCCNC(=O)COC(=O)CCC(=O)c1ccc(F)cc1, the outcome is reported as “inactive”. In the case of NC(=NCc1ccc2c(c1)OCO2)NC(=O)c1ccccc1, the outcome is reported as “inactive”. With O=C(CN1CCCCC1)Nc1cccc2c1OCO2 the outcome was “inactive”. In the case of O=C(Nc1ccc2oc(-c3ccc(Cl)c(Cl)c3)nc2c1)c1ncn[nH]1, the outcome is reported as “inactive”. With CCOC(=O)C1=C(C)Nc2nc3ccccc3n2C1c1cccs1 (stereo not given) the outcome was “inactive”. In the case of COc1ccc(-c2nc3ccccc3c(=O)n2-c2nccs2)cc1, the outcome is reported as “inactive”. For Brc1cccc(CNc2nc3ccccc3n2CCN2CCCCC2)c1, the outcome was “inactive”. In the case of CC(=O)N1C(=O)C2(C(C#N)=C(N)Oc3c2c(C)nn3-c2ccccc2)c2ccccc21 (stereo not given), the outcome is reported as “inactive”. For CCCCn1cnc2c(cnn2-c2ccc(F)cc2)c1=O, the outcome was “inactive”. For CC(NC(=O)C1(C)CC1(Br)Br)C(C)(C)C (stereo not given), the outcome was “inactive”. With Cc1ccc(C(=O)C(OC(=O)COc2ccccc2C)c2ccccc2)cc1 (stereo not given) the outcome was “inactive”. For Cc1ccc(C(=O)NNc2c3ccccc3nc3ccccc23)cc1, the outcome was “inactive”. With O=C(NCCc1ccccc1)c1ccc2nc(-c3ccco3)c(-c3ccco3)nc2c1 the outcome was “inactive”. With C=CCOc1ccccc1CNCCCN1CCOCC1 the outcome was “inactive”. With O=c1[nH]c(NCc2ccco2)nnc1Cc1ccccc1Cl the outcome was “inactive”. In the case of Nc1cc(N)cc(-c2nc3ccccc3[nH]2)c1, the outcome is reported as “inactive”. For O=C(NNc1c2ccccc2nc2ccccc12)c1cccc(O)c1, the outcome was “inactive”. For COc1ccc(S(=O)(=O)n2nc(OC(=O)c3cccs3)cc2N)cc1, the outcome was “inactive”. In the case of CC(=O)C1=C(C)NC(SCSc2ccccc2)=C(C#N)C1c1cccnc1 (stereo not given), the outcome is reported as “inactive”. With COC(=O)CCC(=O)Nc1ccc(Cl)c(Cl)c1 the outcome was “inactive”. For S=C(Nc1ccc(Cl)c(Cl)c1)N1CCOCC1, the outcome was “inactive”. With CCC(Sc1ncccc1C(=O)OC(C)C)C(=O)N1CCOCC1 (stereo not given) the outcome was “inactive”. In the case of O=C(CSc1ccc2c(c1)OCCO2)NCCc1ccc(Cl)cc1Cl, the outcome is reported as “inactive”. For CCOC(=O)/C(=C/C=C/c1ccccc1)NC(=O)c1ccccc1, the outcome was “inactive”. With COc1ccc2[nH]c(S(=O)Cc3ncc(C)c(OC)c3C)nc2c1 (stereo not given) the outcome was “inactive”. In the case of Cc1[nH]c2ccccc2c1/C=N/O, the outcome is reported as “inactive”. With Oc1ccc(-c2n[nH]c(=S)n2-c2ccc3c(c2)OCCO3)c(O)c1 the outcome was “inactive”. For Cc1ccc(Nc2nc(CSc3nnc(-c4cccnc4)n3-c3ccccc3F)cs2)cc1, the outcome was “inactive”. For COc1ccc(OC)c(S(=O)(=O)N(C)CC(=O)N2CCc3ccccc3C2)c1, the outcome was “inactive”. In the case of COc1cc(C)nc(Nc2nc(C)c(C(C)=O)s2)n1, the outcome is reported as “inactive”. In the case of COC(OC)c1nc(SCC(=O)Nc2cccc(Cl)c2)ncc1C(=O)O, the outcome is reported as “inactive”. In the case of CN(c1cccc(Cl)c1)S(=O)(=O)c1cccc(C(=O)Nc2nc3ccccc3[nH]2)c1, the outcome is reported as “inactive”. For C(=C\c1ccccc1)/C=N/Nc1nc2ccccc2[nH]1, the outcome was “inactive”. For C#CCn1cc(/C=N/Nc2nc3ccccc3[nH]2)c2ccccc21, the outcome was “inactive”. In the case of CCN(CC)c1ccc(/C=N/NC(=S)NCc2ccccc2)c(O)c1, the outcome is reported as “inactive”. In the case of CN1CCN(S(=O)(=O)c2ccc(-c3ccccc3)cc2)CC1, the outcome is reported as “inactive”. For COc1ccc(C2=Nc3cccc4cccc(c34)N2)cc1, the outcome was “inactive”. In the case of Cc1ccc(CNC(=O)c2cccc(S(C)(=O)=O)c2)cc1, the outcome is reported as “inactive”. In the case of COc1ccc(-c2nnc(SCC(=O)NCc3ccco3)o2)cc1, the outcome is reported as “inactive”. For Cc1ccc(S(=O)(=O)NCCC(=O)OCn2nnc3ccccc3c2=O)cc1, the outcome was “inactive”. For CN1/C(=C/C=N/NC(=O)c2ccc([N+](=O)[O-])cc2)C(C)(C)c2ccccc21, the outcome was “inactive”. In the case of CN1/C(=C/C2CC(=O)N(c3cccc4ccccc34)C2=O)C(C)(C)c2ccccc21 (stereo not given), the outcome is reported as “inactive”. For COC(=O)c1cc(C#N)c(Oc2cccc(C)c2C)nc1C, the outcome was “inactive”. In the case of Cc1c(/C=C/C(=O)c2ccccc2)cnn1C, the outcome is reported as “inactive”. In the case of O=C1c2ccccc2C2=Nc3ccccc3SC(c3cccc(F)c3)C12 (stereo not given), the outcome is reported as “inactive”. In the case of Cn1c(N)c(C(=O)COC(=O)C2CCCCC2)c(=O)n(C)c1=O, the outcome is reported as “inactive”. In the case of COc1ccccc1NCCC(=O)OCC(=O)NC1CCCCCC1, the outcome is reported as “inactive”. In the case of O=c1c2ccccc2nc(-c2ccco2)n1-c1nccs1, the outcome is reported as “inactive”. With CNc1nc(Sc2ccccc2)cc(C(F)(F)F)n1 the outcome was “inactive”. With CC(=O)Nc1c(C#N)c(C(C)(C)C)cn1C the outcome was “inactive”. In the case of CCOC(=O)c1ccc(N2CCN(c3ccc(F)cc3)CC2)c(NC(=O)Nc2cccc(OC)c2)c1, the outcome is reported as “inactive”. In the case of COc1ccccc1-c1c(C#N)c(N)nc2c1CCc1ccccc1-2, the outcome is reported as “inactive”. For CCOC(=O)CSc1nc2c(sc(=S)n2-c2ccccc2)c(=O)n1-c1ccc(OC)cc1OC, the outcome was “inactive”. In the case of CCOC(=O)Cc1ccc2sc(-c3ccccc3)nc2c1, the outcome is reported as “inactive”. In the case of Cc1ccc2cc(C(=O)O)c(C)nc2c1, the outcome is reported as “inactive”. With N/C(=N\OC(=O)Nc1ccc(Cl)cc1)c1ncc(C(F)(F)F)cc1Cl the outcome was “inactive”. With COc1cccc(C=NCC(C)N=Cc2cccc(OC)c2O)c1O (stereo not given) the outcome was “inactive”. In the case of N#C/C(=C\c1ccc(F)c(F)c1)C(=O)NC1CCCCC1, the outcome is reported as “inactive”. In the case of N#CC(C#N)=c1ccc2c(c1)NC1(CCCCC1)N=2, the outcome is reported as “inactive”. For CCCCCCCSc1cc(OC)c(CCN(C)C)cc1OC, the outcome was “inactive”. In the case of CCCCn1nnnc1NCc1cc(OC)c(OC)cc1OC, the outcome is reported as “inactive”. For COc1ccccc1NS(=O)(=O)c1cc(NC(=S)Nc2cc(C)cc(C)c2)ccc1Cl, the outcome was “inactive”.
